High-throughput results: PubChem BioAssay, several laboratories
PREPL inhibitor: human PREPL enzyme inhibition. 0.68% of 320,000 active. recombinant PREPL, fluorescence polarization activity-based probe. inhibition, % at 5.96 µM; in the data active means inhibition above about 43%;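 further: 0% = enzyme with DMSO and 100% = wells lacking enzyme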
Target sequence (Q4J6C6 whole entry, looked up): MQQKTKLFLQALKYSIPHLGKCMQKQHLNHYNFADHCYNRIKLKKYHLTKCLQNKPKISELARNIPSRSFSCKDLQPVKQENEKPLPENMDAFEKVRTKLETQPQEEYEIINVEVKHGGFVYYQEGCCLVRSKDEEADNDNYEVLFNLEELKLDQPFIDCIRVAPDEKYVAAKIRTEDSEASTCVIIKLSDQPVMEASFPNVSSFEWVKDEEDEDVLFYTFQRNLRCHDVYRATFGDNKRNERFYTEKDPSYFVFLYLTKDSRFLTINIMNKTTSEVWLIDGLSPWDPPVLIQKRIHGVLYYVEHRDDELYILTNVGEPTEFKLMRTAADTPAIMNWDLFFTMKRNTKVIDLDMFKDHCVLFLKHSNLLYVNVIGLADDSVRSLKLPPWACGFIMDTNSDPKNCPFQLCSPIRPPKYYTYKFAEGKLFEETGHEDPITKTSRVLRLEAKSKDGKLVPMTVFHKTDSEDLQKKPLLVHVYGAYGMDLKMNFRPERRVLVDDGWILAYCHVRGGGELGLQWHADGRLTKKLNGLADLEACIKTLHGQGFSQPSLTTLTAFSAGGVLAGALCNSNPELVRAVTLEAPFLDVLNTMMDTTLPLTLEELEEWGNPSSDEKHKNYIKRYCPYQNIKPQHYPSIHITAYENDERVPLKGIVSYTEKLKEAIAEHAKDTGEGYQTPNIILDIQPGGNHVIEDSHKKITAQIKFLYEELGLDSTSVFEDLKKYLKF
Rpn11 inh: blocks the human proteasome subunit Rpn11; O00487; human 26S proteasome, Ub4-pepOG fluorescence polarization; 20S core pre-blocked with epoxomicin; inhibition, % at 20 µM; 0.59% of 360,000 active;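 active means inhibition at 20 µM, scaled to each plate's controls, above about 33%, limit read from the data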
NadD inh: NadD (S. aureus) enzyme inhibition | purified NadD enzyme, colorimetric absorbance read-out | inhibition, % at 20 µM | 0.78% of 360,000 active; in the data active means inhibition above about 26%
PP5 primary: PP5 (human) phosphatase inhibition; purified PP5c, OMFP substrate fluorescence; inhibition, % at 6.7 µM; AID 1987; 0.18% of 320,000 active;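 active means inhibition above the campaign's mean inhibition across all tested compounds plus 3 SD, cut at about 9.5% in these data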;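 further: 0% = DMSO only and 100% = 100 µM cantharidin control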
PP1 inh: PP1-alpha (human) inhibition in PP5 counter-screen. purified PP1alpha, OMFP fluorescence. inhibition, % at 6.7 µM. 0.9% of 320,000 active. AID 2235;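 active means inhibition above the mean inhibition of all tested compounds plus 3 SD, computed separately for each screening campaign, cut at about 15% in these data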
The depositor's hits bear a star; nt = no result given. The list is not random: actives were taken first. Their share in the collection is about 2.4%.

SMILES	PREPL inhibitor	Rpn11 inh	NadD inh	PP5 primary	PP1 inh
COc1cc(CN2C[C@@H](CO)O[C@@H](n3cnc4c(NCC(C)C)ncnc43)C2)cc(OC)c1OC	nt	-5	2	nt	nt
Cc1ccccc1C1C(C#N)=C2N=C(N)c3c(sc4c3CCCCC4)N2C2=C1C(=O)CC(C)(C)C2 (centres undefined)	5	-12	24	3	15*
O=C1NC(=Nc2cccc(O)c2)S/C1=C\c1cccc([N+](=O)[O-])c1	15	1	8	1	17*
CC(NC(=O)c1ccc2c(c1)C(=O)N(Cc1cccnc1)C2=O)c1ccccc1 (centres undefined)	-5	-2	-5	0	-2
Cc1ccc2c(c1)c1ccc3c(c1n2C)C(=O)C=CC3=O	nt	23	48*	nt	nt
CC(C)Cc1ccc(-c2cc3nc(NCCOc4ccccc4)ccn3n2)cc1	nt	10	5	nt	nt
O=C(/C=C/c1ccc(-c2ccccc2)o1)c1ccccc1	4	18	7	-4	1
CN(C)c1cccc2c(S(=O)(=O)NC(=O)[C@H]3O[C@@H](n4cnc5c(N)ncnc54)[C@H](O)[C@@H]3O)cccc12	nt	-10	1	nt	nt
COc1ccc(NC(=O)CC2C(=O)Nc3ccccc3N2CC(=O)N2CCCC2)cc1 (centres undefined)	4	1	3	-1	-2
CC1CCC2(CC1)NC(=O)N(CC(=O)NC1CCCCC1C)C2=O (centres undefined)	5	-6	-5	nt	nt
Cc1cc2cc(CNC(=O)COc3ccccc3)ccc2n1C	52*	-16	9	4	5
CC(C)(C)NC(=O)C1c2ccccc2OCC(=O)N1Cc1ccccc1 (centres undefined)	nt	nt	-1	nt	nt
COC(=O)CCC(=O)OC1(C)C(=O)C=C2C=C(c3ccsc3)OC=C2C1=O (centres undefined)	6	1	35*	1	2
Cn1c(=O)n(C)c2cc3[nH]cnc3cc21	13	1	-6	1	1
CC(C)[C@H](NS(=O)(=O)c1ccccc1)C(=O)OCC(=O)N1N=C(c2ccc(Cl)cc2)CC1c1ccco1 (some centres undefined)	-2	34	29	5	16*
Cc1ccc(NC(=S)N=Nc2c(O)n(C)c3ccc(S(=O)(=O)N4CCOCC4)cc23)cc1C	11	18	31*	3	-3
Cc1cc(C)cc(NC(=O)C[n+]2ccccc2)c1	nt	3	-1	nt	nt
COc1ccc(NC(=O)CSc2nc3ccccc3c(=O)n2CCCC(=O)NCC2CCCO2)c(OC)c1 (centres undefined)	6	-12	4	1	2
CCOC(=O)Cc1cc(=O)n2[nH]c(-c3ccc(Cl)cc3)cc2n1	5	9	1	3	16*
NNC(=O)c1ccc(CSc2n[nH]c(=O)[nH]c2=O)cc1	-4	-1	-3	-1	16*
O=c1nc(/C=C/c2cc([N+](=O)[O-])ccc2Cl)cc(C(F)(F)F)[nH]1	8	1	19	3	5
Oc1cccc(-c2ccc3nccn3c2)c1	nt	4	-4	nt	nt
Cc1cc2oc(=O)cc(Cn3ncc(Cl)c(Cl)c3=O)c2cc1Cl	10	6	27*	1	-2
CCc1ccc(CNC(=O)C2CCCN(c3nn4c(=O)cc(C)nc4s3)C2)cc1 (centres undefined)	18	4	3	-1	0
C[C@H]1[C@H](C)CC[C@]2(C(=O)O)CC[C@]3(C)C(=CC[C@@H]4[C@@]5(C)C[C@@H](O)[C@H](O)C(C)(C)[C@@H]5CC[C@]43C)[C@H]12	-8	2	35*	-4	-3
SMILES	PREPL inhibitor	Rpn11 inh	NadD inh	PP5 primary	PP1 inh
CC(=O)C1CCC2C3CCC4=CC(=O)C=CC4(C)C3C(=O)CC12C (centres undefined)	nt	0	0	nt	nt
C#Cc1ccc([C@@H]2C=C(C(=O)N3CCN(Cc4ccc5c(c4)OCO5)CC3)O[C@H](OCCCCO)C2)cc1	45*	-1	6	2	2
Cc1cc(C)c2c(c1)NC(c1cc3c(cc1Br)OCO3)C1CC=CC21 (centres undefined)	-9	11	37*	1	-1
Cc1cc([N+](=O)[O-])nn1Cc1ccc(C(=O)N/N=C/c2ccc(O)cc2O)cc1	8	2	-2	-3	16*
CN(C)c1ccc(/C=N/NC(=O)c2ccc(CN3C(=O)c4cccc5cccc3c45)cc2)cc1	6	nt	nt	1	10
Cc1ccc(C(=O)Nc2nc(-c3ccco3)c(-c3ccco3)s2)o1	nt	5	31*	nt	nt
c1ccc(Nc2nc(NCc3ccco3)c3ccccc3n2)cc1	-4	18	-4	1	16*
C[C@H](CO)N1C[C@H](C)[C@@H](CN(C)S(=O)(=O)c2cccs2)Oc2ccc(NS(=O)(=O)c3ccccc3)cc2C1=O	7	2	5	nt	nt
COc1ccc2nc(Cl)c(/C=N/Nc3ccccn3)cc2c1	11	6	-1	-2	16*
Cc1ccsc1/C=N/NC(=O)c1c[nH]c2ccccc12	27	-3	-1	1	-1
COc1cc(-c2nc(-c3ccc4c(c3)-c3ccccc3S4(=O)=O)c(-c3ccccc3)[nH]2)cc(OC)c1O	23	17	35*	3	-2
COc1ccc(N(CC(=O)NCc2ccccc2OC)S(=O)(=O)c2ccccc2[N+](=O)[O-])c(OC)c1	2	-2	-8	-2	-4
O=C1COc2ccc(-c3csc(NCCc4ccccc4)n3)cc2N1	51*	-4	-1	1	5
Oc1cccc2ccc(/C=C/c3ccccc3Br)nc12	3	16	2	3	16*
Cc1cc(N/N=C/c2cccc(Cl)c2)nc(NCc2ccccc2)n1	6	-12	4	2	15*
COc1ccc(C2=NN(C(=O)CCC(=O)O)C(c3ccc([N+](=O)[O-])cc3)C2)cc1 (centres undefined)	nt	-4	-5	nt	nt
O=C(CSc1nnc(SCc2ccccc2)s1)N/N=C/C=C/c1ccccc1[N+](=O)[O-]	2	-2	4	5	16*
CN1c2ccccc2C(C)(C)C12C=Cc1cc(O)ccc1O2 (centres undefined)	-87	82*	3	2	-1
O=[N+]([O-])c1ccc(Cl)c2c1C1C=CCC1C(c1ccccn1)N2 (centres undefined)	23	-18	41*	3	7
Cc1ccc(N=C2NC(=O)/C(=C/C=C/c3ccco3)S2)cc1	21	13	34*	1	7
CCOC(=O)/C(=C/C=C1\Sc2cc(C)c(C)cc2N1CC)C(C)=O	nt	nt	1	nt	nt
O=C(CSc1ccc(Cl)cc1)Nc1ccccc1N1CCN(C(=O)c2ccc(Cl)cc2)CC1	-6	3	-3	1	15*
CCCCc1c(C)nn(-c2nnc3c4ccccc4n(C)c3n2)c1C	-1	-6	9	0	17*
Cc1cnc(C)c(Nc2nc(C(N)Cc3ccc(Cl)cc3)cs2)n1 (centres undefined)	nt	2	14	nt	nt
